Assay results reported in PubChem BioAssay (EPA / NIEHS).
Several values for one entry are separate records, joined by “and”; a condition that tells them apart may be missing. Equal entries are not always repeated. Records with an inconclusive call do not appear. Activity calls are given as the source filed them. How the source made its calls: active means hit-call score of the fitted dose curve at least 0.9, where 1 is the maximum; inconclusive means response in the unintended direction; inactive means score below 0.9.

assay: CCTE_Shafer_MEA_dev_bursting_electrodes_number: CCTE's Neural Network Formation Assay for Number of Bursting Electrodes, Shafer Lab (AID 2284043)
Procedure: CCTE_Shafer_MEA_dev assay is conducted using Axion Biosystems 48 well microelectrode array (MEA) plates and Maestro recording system. Each well of the MEA plate contains a grid of 16 microelectrodes embedded in the culture surface. Electrically active cells, such as neurons, can be cultured over the electrodes, and electrical activity in these cells can be recorded extracellularly. The spontaneous firing of neurons is captured from each electrode on a microsecond timescale providing both temporally and spatially precise data. […] The CCTE_Shafer_MEA_dev assay uses primary cultures of rat cortical neurons. Recordings are made on days post-plating 5, 7, 9 and 12. As these cultures mature over time, neural networks develop functional activity and form cohesive networks in which electrical activity can be highly coordinated. CCTE_Shafer_MEA_dev_bursting_electrodes_number is 1 of 19 assay components of the CCTE_Shafer_MEA_dev assay. It measures the number of electrodes in a well with a burst rate of at least 1 burst (temporally-clustered group of action potential firing) every 2 minutes during a recording in a microelectrode array (MEA) using Axion Biosystems Maestro 768 channel amplifier with the AxIS adaptive spike detector. To collapse across multiple recordings made on days post-plating 5, 7, 9 and 12, the trapezoidal area-under-the-curve of the component is calculated.Data from the assay component CCTE_Shafer_MEA_dev_bursting_electrodes_number was analyzed into 1 assay endpoint. This assay endpoint, CCTE_Shafer_MEA_dev_bursting_electrodes_number, was analyzed in the negative analysis fitting direction relative to DMSO as the negative control and baseline of activity. Using a type of functional reporter, gain or loss-of-signal activity can be used to understand electrical activity.
On the day prior to culture, each well was coated thoroughly with 150 uL of 0.05% polyethyleneimine (PEI, Sigma Cat P3143) in 50 mM HEPES (Sigma Cat H7523) at a pH of 8. The plate was incubated at 37C for one hour. PEI was rinsed out with 500 uL of sterile water three times. Plates were stored at 4C until the day of culture. This culture was plated at a seeding density of 1.5 x 10^5 cells/well on a 48-well MEA plate, prepared as described above. Cells were administered via a 25 uL media/laminin ([…]; Sigma Cat L2020-1MG) drop directly onto the microelectrode array, as adding the cells with the laminin results in better attachment than pre-coating with laminin. After 2 hours, an additional 475 uL of cortical media was added and the cells returned to the incubator. Exposure starts at day 0 of plating and is continued over twelve days of network development until the experiment is terminated. Cells are fed with fresh medium on DIV 5 and 9, following the recordings on those days. The entire volume of media in the well is exchanged and any vehicle or compound treatment is renewed. Complete details are found in OP-NHEERL/ISTD/SBB/TJS/2015-03-r0 (available on request, email shafer.tim@epa.gov). Measurement of the electrical activity is non-invasive, and recordings can be made from the same plate over multiple different days of the culture. In cortical neurons, this allows for the measurement of extracellular action potentials over the period during which networks form in the MEA plate.

| Compound | AC50 | outcome |
| --- | --- | --- |
| ClC1(Cl)C2(Cl)C3(Cl)C4(Cl)C(Cl)(Cl)C5(Cl)C3(Cl)C1(Cl)C5(Cl)C24Cl (stereo not given) | 1.62 µM (active) | – |
| C=C(C)C(=O)[O][Sn]([CH2]CCC)([CH2]CCC)[CH2]CCC | 0.0199 µM (active) | – |
| O=C1C2(Cl)C3(Cl)C4(Cl)C(Cl)(Cl)C5(Cl)C3(Cl)C1(Cl)C5(Cl)C24Cl (stereo not given) | 3.55 µM (active) | – |
| CC(C)(C)c1cc(O)ccc1O | 6.04 µM (active) | – |
| Cn1sc(Cl)cc1=O | 5.1 µM (active) | – |
| CCOP(=S)(OCC)Oc1nc(Cl)c(Cl)cc1Cl | 23.2 µM (active) and 4.58 µM (active) and 21.5 µM (active) | – |
| CCC(=O)C(CC(C)N(C)C)(c1ccccc1)c1ccccc1 (stereo not given) | 4.45 µM (active) | – |
| CC(=O)[O][Hg][c]1ccccc1 | 0.0108 µM (active) | – |
| COP(=O)(OC)O/C(=C\Cl)c1cc(Cl)c(Cl)cc1Cl | 79.3 µM (active) and 51.5 µM (active) | – |
| O=C(O)C(F)(F)C(F)(F)C(F)(F)C(F)(F)C(F)(F)C(F)(F)C(F)(F)C(F)(F)C(F)(F)C(F)(F)F | – | inactive |
